Screens: PubChem BioAssay, The Scripps Research Institute Molecular Screening Center
hgDAF12 agonist: hgDAF-12 agonism, primary luciferase screen; HEK293 GAL4-hgDAF12 UAS-luciferase reporter, agonist luminescence; normalized to butyrate control; 370,000 tested, 1.8% active; activation, % at 6.8 µM;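 active = activation above a cutoff set at the mean of all screened compounds plus 3 SD, cut at about 10% in these data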;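 also: 0% = DMSO wells and 100% = sodium butyrate wells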
DAX1 inh-1: NR0B1 (DAX1) inhibition | P51843 | HEK293 Gal4-DAX1 luciferase reporter, luminescence | inhibition, % at 6.75 µM | 340,000 tested, 0.99% active | AID 504766;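 active = inhibition above the mean over all tested compounds plus 3 SD, cut at about 4.2% in these data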;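 also: 0% = DAX1-transfected cells with DMSO and 100% = empty-vector control cells with DMSO; inhibition shows as a rise in luminescence from relieved DAX1 repression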
hcDAF-12 act: activators of H. contortus DAF-12 nuclear receptor | HEK293 hcDAF-12 lit1-tk-luc reporter, luminescence; 0% DMSO, 100% Δ7-dafachronic acid | AID 652067 | 370,000 tested, 1.4% active | activation, % at 6.8 µM;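 active = activation above the mean of all tested compounds plus 3 SD, cut at about 5.5% in these data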;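 also: 100% = response to 3 µM Δ7-dafachronic acid high control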
DAX1 inh-2: DAX1 (NR0B1) inhibition, primary screen | AID 652010 | 370,000 tested, 1.1% active | inhibition, % at 6.8 µM | HEK293T StAR-luciferase reporter, SF-1/DAX-1 repression relief;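 active = inhibition above the mean over all tested compounds plus 3 SD, cut at about 3.6% in these data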;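 also: 0% = DAX-1 cells with DMSO and 100% = cells lacking DAX-1 with DMSO; higher inhibition means more luminescence from relief of DAX-1 repression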
ssDAF-12 act: S. stercoralis DAF-12 activation, primary screen. HEK293 ssDAF-12/GRIP1 lit1-tk-luc reporter, luminescence; % of 3 µM dafachronic acid response. activation, % at 6.8 µM. 370,000 tested, 1% active;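 active = activation above the mean over all tested compounds plus 3 SD, cut at about 0.9% in these data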;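 also: 0% = DMSO-only wells and 100% = 3 µM delta7-dafachronic acid wells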
hgDAF12 ag: confirmation of H. glycines DAF-12 agonists; activation, % at 6.8 µM; AID 743050; 3,300 tested, 80% active; shares compounds with hgDAF12 agonist; HEK293 GAL4-hgDAF12 luciferase reporter, agonist mode; percent of butyrate response;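 active = mean activation over triplicate wells above the hit cutoff derived from the earlier primary screen, cut at about 11% in these data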;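 also: 0% = DMSO low control and 100% = 2 mM sodium butyrate high control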
LXR ag 2: LXR-beta agonism as DAF-12 counter-screen; shares compounds with hgDAF12 agonist; HEK293 Gal4-LXR luciferase reporter, 24 h; activation, % at 6.8 µM; 3,300 tested, under 10 active; AID 743051;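 active = mean activation of the triplicate above a set limit carried over from the primary screen, none filed active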
Target sequence (P55055 whole entry, looked up, the tested form may be a part): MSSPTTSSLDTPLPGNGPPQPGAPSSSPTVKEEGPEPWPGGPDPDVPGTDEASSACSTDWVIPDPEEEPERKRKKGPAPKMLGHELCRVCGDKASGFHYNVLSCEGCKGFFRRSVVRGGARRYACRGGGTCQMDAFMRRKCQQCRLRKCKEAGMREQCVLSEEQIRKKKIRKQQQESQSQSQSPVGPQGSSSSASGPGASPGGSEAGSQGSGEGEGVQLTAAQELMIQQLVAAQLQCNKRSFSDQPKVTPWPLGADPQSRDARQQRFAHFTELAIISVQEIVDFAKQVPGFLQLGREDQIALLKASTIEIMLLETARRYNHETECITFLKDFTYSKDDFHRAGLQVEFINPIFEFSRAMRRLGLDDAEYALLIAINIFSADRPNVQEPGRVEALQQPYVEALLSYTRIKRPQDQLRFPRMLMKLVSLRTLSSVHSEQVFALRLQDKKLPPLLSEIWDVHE
Numbers without * were called inactive; . = not tested or not shown. This is a sample that favours compounds with a hit; in the whole collection about 4.1% have one here.

SMILES	hgDAF12 agonist	DAX1 inh-1	hcDAF-12 act	DAX1 inh-2	ssDAF-12 act	hgDAF12 ag	LXR ag 2
CC(=O)Nc1ccc(C(=O)OCc2ccc(F)cc2Cl)cc1	23.7*	-0.5	0.7	-0.3	-1.7	-0.6	-0.1
Oc1ccccc1-c1nnc(COc2ccccc2)o1	13.7*	2.2	1.7	1.4	-0.4	8.5	0.2
COc1cccc2cc(-c3ccccc3)c(=O)oc12	16.0*	1.4	5.8*	2.1	0.8	14.0*	0.6
C[C@H]1[C@@H](OC(=O)NCc2cccc(C(F)(F)F)c2)CC[C@@]23CCCN2C(=O)CCC[C@@H]13	4.5	.	0.6	.	-2.1	.	.
Cc1ccc(-c2nc3ccccc3s2)cc1NC(=S)NC(=O)c1cccc2ccccc12	16.6*	4.4*	6.0*	3.1	0.4	12.1*	0.9
O=[N+]([O-])c1cccc(COc2cccc(CO)c2)c1	8.6	1.2	0.2	1.5	-0.7	.	.
OC(c1ccccc1)(c1ccccc1)C1CCN(CCCOc2cccc(F)c2)CC1	2.7	.	0.6	-0.4	-1.1	.	.
CN(CCOC(=O)c1cc2ccccc2o1)C1CN(Cc2cn(Cc3ccccc3F)nn2)S(=O)(=O)C1 (stereo not given)	-2.4	.	-1.2	0.6	-1.2	.	.
COc1ccc(/C=N/Nc2nccnc2Cl)c(OC)c1	20.8*	2.4	1.6	3.0	0.3	12.8*	0.5
C/C(=N/O)c1cccc(N2Cc3ccccc3C2)c1	1.5	-1.4	1.9	0.3	-0.6	.	.
CCCC(=O)N1CCC1(C)C(=O)Nc1ccc(OC)c(OC)c1 (stereo not given)	2.1	.	-0.6	0.8	-1.0	.	.
O=C(Nc1ccc2c(c1)CCC2)C1CCN(c2c3c(nc4ncnn24)CCC3)CC1	-6.3	-3.1	-5.1	-3.4	-3.1	.	.
CC1(C)CC(=O)c2cc(N=C/C(C(=O)c3ccccc3)=C(\O)c3ccccc3)c(=O)oc2C1	14.3*	5.1*	1.3	0.6	0.1	7.5	0.2
O=C(Nc1ccc2ncccc2c1)c1cc(-c2ccc(Cl)cc2)nc2ccccc12	2.4	.	2.2	0.6	-1.3	.	.
O=C(NCC1COc2ccccc2O1)c1ccc(NC(=O)c2c(Cl)cccc2Cl)cc1 (stereo not given)	-3.3	.	-2.6	-1.4	-1.2	.	.
C(=C\c1nnc(-c2cccs2)o1)/c1ccccc1	18.0*	2.7	4.0	3.7*	-0.2	15.7*	0.7
CCCCNS(=O)(=O)/C=C/c1cc2c(cc1CNC(=O)OC(C)(C)C)OCO2	0.1	.	-2.7	-1.3	-0.9	.	.
Cc1ccc(NC(=O)c2cnn(-c3ccccc3)c2C)c(C)c1	7.3	1.9	1.9	1.0	-0.3	.	.
CCCn1cnc2cc(NC(=O)c3cccs3)ccc21	13.5*	1.8	3.1	1.5	-0.2	10.3	0.4
O=C(c1cc(-c2ccccc2O)on1)N1CCCCCC1	13.8*	1.8	2.9	1.5	0.9	10.2	0.4
CCCCC(=O)N(Cc1ccccc1)c1ccccc1C(=O)Nc1cc(OC)ccc1OC	0.4	.	-0.5	-1.0	-0.6	.	.
C[C@H]1CCC(=O)N(CCSc2ccc(Br)cc2)CC1	7.0	1.3	0.1	0.3	-0.7	.	.
CCN(CC)CCCNc1nc(-c2ccccc2)nc2ccccc12	1.5	1.3	4.5	0.6	-1.3	.	.
CC(=O)Nc1ccc(S(=O)(=O)Nc2nc3ccc(C)cc3s2)cc1	3.8	-0.5	0.3	-0.4	-0.5	.	.
Cc1ccc(C(=O)Nc2nnc(SCC(=O)N3CCCc4ccccc43)s2)cc1	13.7*	-1.9	4.1	4.2*	0.8	8.6	0.8
COc1ccc2ccccc2c1C1NC(=O)c2ccccc2N1 (stereo not given)	14.4*	-3.0	-0.8	-4.2	-1.5	-1.2	0.0
CC(C)n1c(CN(C)Cc2ccccc2)nc2c1c(=O)n(C)c(=O)n2C	-6.1	.	-4.6	-1.1	-1.9	.	.
Cc1ccc(-c2nc3ccccc3s2)cc1NC(=S)NC(=O)c1ccccc1	14.7*	2.5	5.7*	2.0	1.6*	16.1*	0.5
CS(=O)(=O)c1ccc(OCCCN2CCC(C(O)(c3ccccc3)c3ccccc3)CC2)cc1	-2.4	.	-1.4	0.3	-0.2	.	.
Cc1cccc(CSc2cn(CC(=O)N3CCOCC3)c3ccccc23)c1	14.2*	5.2*	4.3	0.8	0.3	13.1*	0.3
